N-glyco inh – N-linked glycosylation inhibition. D54 ERlucT glycosylation luciferase reporter, 24 h; percent of 100 nM tunicamycin response. reporter increase, % at 12.5 µM. hit rate 0.23% among 360,000. AID 588692;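 active = mean luciferase reporter signal, scaled so untreated is 0 and the glycosylation-blocking control 100, at or above a set limit in every replicate; inconclusive = mean reaches the limit but not every replicate does; inactive = mean below the limit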;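 also: luciferase carries N-glycosylation sites so blocking glycosylation raises the light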
ABCB6 inh 2 – blocks the human ABCB6 transporter. fluorescence ratio to DMSO, % at 10 µM. K562-ABCB6 porphyrin accumulation, flow cytometry, 1 h; stronger effect = lower value. Q9NP58. hit rate 0.19% among 360,000;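 active = fluorescence ratio to DMSO below 75%, the collection mean minus 3 SD; inconclusive = too few cells collected in the well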;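 also: signal is porphyrin accumulated inside mitochondria; lower ratio means ABCB6 inhibition with less porphyrin fluorescence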
Target sequence (Q9NP58 whole entry, looked up): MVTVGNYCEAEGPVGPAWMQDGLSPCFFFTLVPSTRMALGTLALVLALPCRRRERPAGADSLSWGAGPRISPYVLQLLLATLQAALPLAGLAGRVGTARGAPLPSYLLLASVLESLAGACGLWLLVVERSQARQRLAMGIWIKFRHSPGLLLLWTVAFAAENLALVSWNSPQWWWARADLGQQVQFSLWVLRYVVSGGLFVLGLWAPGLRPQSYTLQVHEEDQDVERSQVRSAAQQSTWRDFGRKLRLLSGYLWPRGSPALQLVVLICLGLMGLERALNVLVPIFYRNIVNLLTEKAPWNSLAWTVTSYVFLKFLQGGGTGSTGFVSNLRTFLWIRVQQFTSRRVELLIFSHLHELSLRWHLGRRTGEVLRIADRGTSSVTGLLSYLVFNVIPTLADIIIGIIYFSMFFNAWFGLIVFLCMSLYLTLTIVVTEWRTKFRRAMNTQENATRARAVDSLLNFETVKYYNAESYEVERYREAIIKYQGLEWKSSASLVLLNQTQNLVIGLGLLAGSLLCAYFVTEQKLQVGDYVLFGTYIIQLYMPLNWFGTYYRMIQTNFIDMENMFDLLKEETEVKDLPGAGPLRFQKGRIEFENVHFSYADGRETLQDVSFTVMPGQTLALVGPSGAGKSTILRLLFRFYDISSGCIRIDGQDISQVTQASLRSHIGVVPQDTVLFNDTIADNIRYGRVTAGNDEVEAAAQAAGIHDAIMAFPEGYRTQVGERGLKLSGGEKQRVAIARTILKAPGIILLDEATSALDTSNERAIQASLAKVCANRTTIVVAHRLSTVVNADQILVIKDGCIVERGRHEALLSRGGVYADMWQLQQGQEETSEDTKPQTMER
Myeloid diff MLP – myeloid differentiation induction. ER-HoxA9 myeloid progenitors, lysozyme-GFP differentiation, flow cytometry. calls only at 10 µM. hit rate 1% among 360,000. AID 624256;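 active = normalized GFP-positive differentiation at or above the plate's own cutoff, the solvent-only control mean plus 3 SD; inconclusive = no clear call, values can overlap the other calls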;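 also: cells exposed to compound for four days before flow analysis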
Vif inh – inhibitors of HIV Vif; HEK293T cells, Vif self-association by quenched fluorescence, imaging, 24 h; inhibition, % at 7.49 µM; hit rate 0.35% among 340,000; AID 602346; in the data active = inhibition above about 50%, passing the limit was not always enough; inconclusive = no clear call, values can overlap the other calls; inactive = below about 31%
RAD54 branch – inhibitors of human RAD54 branch migration. RAD54 Holliday junction branch migration, FAM/BHQ fluorescence. AID 602329. inhibition, % at 10.4 µM. hit rate 0.14% among 360,000;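 active = mean normalized replicate activity at least 40 and at least half of replicates scoring 40 or more; inconclusive = only one of the two criteria met; inactive = mean below 40 and under half of replicates reaching 40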;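 also: inhibitors cause a drop in the FAM fluorescence signal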
ABCB6 inh CP1 – blocks the human ABCB6 transporter; shares compounds with ABCB6 inh 2; K562-ABCB6 porphyrin accumulation, flow cytometry, 1 h; stronger effect = lower value; ratio response (% of DMSO), % at 10 µM; 700 tested, under 10 active; AID 602430;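 active = repeat-averaged ratio response below 75% of DMSO, the collection mean minus 3 SD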;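 also: median porphyrin fluorescence at 575 nm with 488 nm excitation from mitochondria; lower ratio means less porphyrin signal so ABCB6 inhibition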
Large screens that a line does not name were inactive (follow-up assays come after a bar, where shown); ! = repeats disagree. This is a sample that favours compounds with a hit; in the whole collection about 1.6% have one here.

CC(=O)Nc1cccc(-c2ccnc3c2CC(C)(C(=O)Nc2ccc4c(c2)OCO4)O3)c1 (stereo unspecified)	none (no result: Myeloid diff MLP) | ABCB6 inh CP1 inactive
CCCn1nc(C(=O)Nc2nc(-c3ccccn3)cs2)c2ccccc2c1=O	Myeloid diff MLP active
CC(C)CC(=O)OCC(=O)Nc1ccccc1Sc1ccccc1	ABCB6 inh 2 74 (no result: RAD54 branch) | ABCB6 inh CP1 inactive
O=C(O)c1ccc(CNCc2cccc(OCc3ccc(F)cc3)c2)cc1	none
COc1ccccc1N(C)S(=O)(=O)c1ccc(C(=O)N2CCCC(C(F)(F)F)C2)cc1 (stereo unspecified)	ABCB6 inh 2 74 | ABCB6 inh CP1 inactive
Cc1ccc(SCc2c(C#N)c3ccccc3n2C)cc1	none
CN(C)CCCNC(=O)C[C@H]1C=C[C@H](NS(=O)(=O)c2ccccc2)[C@@H](CO)O1	none (no result: N-glyco inh, ABCB6 inh 2, Myeloid diff MLP, Vif inh)
Cc1cc(NC(=O)c2cc([N+](=O)[O-])ccc2Cl)no1	none
CN(C(=O)C1CCCC1)C1CCS(=O)(=O)C1 (stereo unspecified)	ABCB6 inh 2 71 | ABCB6 inh CP1 inactive
COc1ccc(N(CC(=O)Nc2c(C)n(C)n(-c3ccccc3)c2=O)S(=O)(=O)c2ccc(C)cc2)cc1	ABCB6 inh 2 72 (no result: RAD54 branch) | ABCB6 inh CP1 inactive
Cc1cc(C(=O)COc2ccc(Br)cc2F)c(C)n1CC1CCCO1 (stereo unspecified)	ABCB6 inh 2 71 (no result: Vif inh) | ABCB6 inh CP1 inactive
COc1ccc(C(=O)OCC(=O)Nc2cc(C)c(C)cc2[N+](=O)[O-])cc1	ABCB6 inh 2 57 (no result: RAD54 branch) | ABCB6 inh CP1 inactive
COc1ccc(S(=O)(=O)N(C)C[C@H]2Oc3ccc(NS(=O)(=O)c4cccs4)cc3C(=O)N([C@H](C)CO)C[C@@H]2C)cc1	Myeloid diff MLP active
CC1CCCCN1C(=O)CCC(=O)Nc1nnc(C2CCCCC2)s1 (stereo unspecified)	ABCB6 inh 2 20 | ABCB6 inh CP1 inactive
COc1ccc(-c2coc3c(C(=O)NCCN(C)C)cccc23)c(C)c1	none
CN(C)CCNC(=O)c1cccc2nc3c(ccc4ccccc43)nc12	N-glyco inh 56 (no result: Myeloid diff MLP, RAD54 branch)
CO[C@@H]1CN(C)C(=O)c2cc(NS(=O)(=O)CC(F)(F)F)ccc2OC[C@H](C)N(C(=O)NC(C)C)C[C@H]1C	none (no result: N-glyco inh, ABCB6 inh 2, Myeloid diff MLP, Vif inh)
O=C(Oc1ccc2c(=O)c(Oc3ccc4ccccc4c3)coc2c1)c1cncc(Br)c1	ABCB6 inh 2 73 | ABCB6 inh CP1 inactive
COc1cc(-c2nnc(CSc3nnc(Nc4ccc(C(C)C)cc4)s3)o2)cc(OC)c1OC	ABCB6 inh 2 74, Myeloid diff MLP inconclusive (no result: RAD54 branch) | ABCB6 inh CP1 inactive
O=C(C1CCCC1)N1CCCCN2[C@H](CO)[C@@H](c3ccc(C#CC4CC4)cc3)[C@H]2C1	none (no result: N-glyco inh, ABCB6 inh 2, Myeloid diff MLP, Vif inh)
COc1ccccc1C1CCN(Cc2c(C)[nH]c3ccccc23)CC1	ABCB6 inh 2 26 | ABCB6 inh CP1 inactive
COc1ccc(CCNC(=O)CN(c2ccc(OC)c(OC)c2)S(=O)(=O)c2ccc(C)cc2)cc1	Myeloid diff MLP active
COCC#Cc1ccc2c(c1)O[C@@H](CN(C)C(=O)C1CC1)[C@H](C)CN([C@@H](C)CO)S2(=O)=O	none (no result: N-glyco inh, ABCB6 inh 2, Myeloid diff MLP, Vif inh)
O=C(Nc1ccc(NC(=O)C2CC2)nc1)c1cccnc1	ABCB6 inh 2 68 (no result: Vif inh) | ABCB6 inh CP1 inactive
COc1cccc(-c2cnc3c(NC=O)cc(-c4ccc(O)c(OC)c4)cn23)c1	none (no result: Vif inh)
CNC(=O)C[C@@H]1CC[C@H]2[C@H](COc3ccc(NC(=O)NC4CCCC4)cc3C(=O)N2C)O1	none (no result: N-glyco inh, ABCB6 inh 2, Myeloid diff MLP, Vif inh)
CC1(C)Cn2c(nnc2-c2ccccc2)S1	ABCB6 inh 2 74 | ABCB6 inh CP1 inactive
O=C(C[C@@H]1CC[C@@H](NC(=O)Cc2cccnc2)[C@@H](CO)O1)Nc1ccc(-c2ccccc2)cc1	none (no result: N-glyco inh, ABCB6 inh 2, Myeloid diff MLP, Vif inh)
CCOc1ccc2[nH]cc(S(=O)(=O)c3ccc(F)cc3)c(=O)c2c1	none (no result: Vif inh)
CCOC(=O)CNC(=O)N1CCCC(C(=O)c2ccc3c(c2)OCO3)C1 (stereo unspecified)	Myeloid diff MLP active (no result: RAD54 branch)
Nc1c(C(=O)O)cnc2nc(N3CCOCC3)nn12	none (no result: RAD54 branch)
COc1ccc(-c2nnc(SCC(=O)N3CCc4ccccc4C3)o2)cc1	ABCB6 inh 2 56 | ABCB6 inh CP1 inactive
C[C@H]1CN([C@@H](C)CO)S(=O)(=O)c2ccc(-c3cccc(C#N)c3)cc2O[C@H]1CN(C)C(=O)c1ccc(F)cc1	none (no result: N-glyco inh, ABCB6 inh 2, Myeloid diff MLP, Vif inh)
C[C@@H]1CCCCO[C@@H](CN(C)S(=O)(=O)c2ccc(F)cc2)[C@H](C)CN([C@@H](C)CO)C(=O)c2cc(NC(=O)c3ccccc3)ccc2O1	none (no result: N-glyco inh, ABCB6 inh 2, Myeloid diff MLP, Vif inh)
Cn1c(CSc2ccccc2)c(C#N)c2ccccc21	ABCB6 inh 2 67 | ABCB6 inh CP1 inactive
C[C@@H]1CCCCO[C@H](CN(C)S(=O)(=O)c2ccc(Cl)cc2)[C@@H](C)CN([C@@H](C)CO)C(=O)c2cc(NC(=O)Nc3cccc4ccccc34)ccc2O1	none (no result: N-glyco inh, ABCB6 inh 2, Myeloid diff MLP, Vif inh)
COc1ccc(OC)c(Nc2ncnc3c2cnn3-c2ccccc2)c1	ABCB6 inh 2 71 | ABCB6 inh CP1 inactive
CO[C@H]1CN(C)C(=O)c2ccc(NC(=O)Nc3c(C)noc3C)cc2OC[C@H](C)N(C)C[C@H]1C	none (no result: N-glyco inh, ABCB6 inh 2, Myeloid diff MLP, Vif inh)
C/C=C/c1ccc2c(c1)O[C@H](CN(C)C(=O)CC)[C@H](C)CN([C@H](C)CO)S2(=O)=O	none (no result: N-glyco inh, ABCB6 inh 2, Myeloid diff MLP, Vif inh)
C[C@@H]1CN([C@@H](C)CO)C(=O)c2cccc(NC(=O)c3ccc(-c4nccs4)cc3)c2O[C@@H]1CN(C)S(=O)(=O)c1ccc(Cl)cc1	none (no result: N-glyco inh, ABCB6 inh 2, Myeloid diff MLP, Vif inh)
Cc1cc(C=O)c(C)n1-c1sc2c(c1C(=O)O)CCCC2	none (no result: RAD54 branch)
COc1ccc(Oc2ccc(/C=C/C(=O)c3cccc(OC)c3)cc2[N+](=O)[O-])cc1	N-glyco inh 50
Cc1ccc(S(=O)(=O)N(C)C[C@H]2OCCCC[C@@H](C)Oc3ccc(NC(=O)Nc4cccc5ccccc45)cc3C(=O)N([C@H](C)CO)C[C@@H]2C)cc1	none (no result: N-glyco inh, ABCB6 inh 2, Myeloid diff MLP, Vif inh)
COc1ccccc1S(=O)(=O)N[C@H]1CC[C@@H](CC(=O)N2CCN(C)CC2)O[C@H]1CO	none (no result: N-glyco inh, ABCB6 inh 2, Myeloid diff MLP, Vif inh)
CCOC(=O)c1cc2c(N)c(C(=O)c3cc(C#N)c(SC)nc3C)sc2nc1C	ABCB6 inh 2 72, Myeloid diff MLP inconclusive | ABCB6 inh CP1 inactive
C[C@@H]1CN([C@H](C)CO)S(=O)(=O)c2ccc(-c3cccnc3)cc2O[C@H]1CN(C)C(=O)C1CCCCC1	none (no result: N-glyco inh, ABCB6 inh 2, Myeloid diff MLP, Vif inh)
CCCn1c(SCC(=O)NNC(=O)c2ccc(C)cc2)nnc1C(C)C	Vif inh 55.2
CCOC(=O)c1ccc2c(c1)[n+](CC)c(C)n2-c1ccccc1	none (no result: Vif inh)
Cc1cc2nc3c(=O)n(CCc4ccccc4)c(=O)[nH]c3nc2cc1N	none
c1ccc(C(c2ccccc2)N2CCN(Cc3nnnn3C3CCCC3)CC2)cc1	none (no result: Vif inh)
OCCNc1c2ccccc2nc2c(F)c(F)c(F)c(F)c12	N-glyco inh inconclusive, ABCB6 inh 2 71 (no result: Myeloid diff MLP, RAD54 branch) | ABCB6 inh CP1 inactive
Cn1nc(-c2ccc(Cl)cc2)c2cc(C(=O)NCCCN3CCOCC3)sc21	N-glyco inh 33, RAD54 branch 84
O=C(Cc1ccccn1)NCC[C@@H]1CC[C@@H](NS(=O)(=O)c2ccc(Cl)cc2)[C@H](CO)O1	none (no result: N-glyco inh, ABCB6 inh 2, Myeloid diff MLP, Vif inh)
C[C@@H]1CN([C@H](C)CO)C(=O)c2cc(NC(=O)Nc3ccc4c(c3)OCO4)ccc2O[C@H]1CN(C)C(=O)Nc1ccc(F)cc1	none (no result: N-glyco inh, ABCB6 inh 2, Myeloid diff MLP, Vif inh)
C[C@H]1CCCCO[C@@H](CN(C)C(=O)Nc2ccc(C(F)(F)F)cc2)[C@@H](C)CN([C@@H](C)CO)C(=O)c2cc(NC(=O)NC3CCCCC3)ccc2O1	none (no result: N-glyco inh, ABCB6 inh 2, Myeloid diff MLP, Vif inh)
CCS(=O)(=O)c1ncc(Cl)c(C(=O)Nc2ccccc2OC)n1	ABCB6 inh 2 69.0, Myeloid diff MLP inconclusive
CCCCCN(C(=O)CCC(=O)OCC(=O)c1ccc(CCC)cc1)c1c(N)n(CCCC)c(=O)[nH]c1=O	ABCB6 inh 2 73 | ABCB6 inh CP1 inactive
C[C@H]1CN([C@@H](C)CO)C(=O)c2cccc(NS(=O)(=O)c3ccccc3)c2O[C@H]1CN(C)C(=O)Nc1ccc2c(c1)OCO2	none (no result: N-glyco inh, ABCB6 inh 2, Myeloid diff MLP, Vif inh)
